Some of the results follow. Records with an inconclusive call do not appear. Unmarked numbers belong to inactive results. Calls of active or inactive are those of the source. The call rests on the fitted dose curve; in most records, active means well fitted inhibition curve with a large enough effect; inconclusive means small, poorly fitted or top-dose-only effect; inactive means flat fitted curve, though single readings scatter.
Assay: qHTS Assay for Inhibitors of Fructose-1,6-bisphosphate Aldolase from Giardia Lamblia: Mammalian cellular toxicity (AID 2786);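 further: compound exposure lasted 48 h before reading; nearly all actives have a fitted effect of over 60% in size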
Conditions: mammalian cell viability counter-screen; series mostly up to 57.5 µM; viability change, negative = toxicity: at the top concentration
Source text: NIH Chemical Genomics Center [NCGC]
NIH Molecular Libraries Probe Production centers Network [MLPCN]
Assay Provider: Osnat Herzberg, University of Maryland
The objective of this project is to obtain compounds that inhibit Giardia lamblia growth. G. lamblia is a human pathogen which afflicts impoverished nations; it is the most common cause of outbreaks of diarrhea in the United States. During the course of our study of potential drug targets in Giardia, we have identified the Class II (Zn2+ functions in electrophilic catalysis) fructose-1,6-bisphosphate aldolase (FBPA) as an excellent candidate for drug targeting. FBPA is a key glycolytic pathway enzyme, essential for G. lamblia survival. The human FBPA belongs to the Class I aldolases, which have a different substrate binding site structure and a radically different catalytic mechanism (employing a lysine-Schiff base intermediate). Therefore, affinity-based or mechanism-based inhibitors of the Giardia FBPA are expected not to interfere with the catalytic function of the human FBPA.
A glyceraldehyde-3-phosphate dehydrogenase/triose phosphate isomerase/NAD/arsenate coupled assay was adapted to the 1536-well HTP format for use in the primary screen. This was done by coupling it to a diaphorase/resazurin/resorufin reaction that can be monitored by fluorescence (excitation, 544 nm; emission, 590 nm). Compounds identified in this screen will be further evaluated by coupling the glycerol-3-phosphate/triose phosphate isomerase/NADH assay to a phenazine methosulfate/tetranitroblue tetrazolium color reaction. False positives due to the dehydrogenases and diaphorase inhibition will be eliminated, and selectivity assay will triage inhibitors of mammalian triose phosphate isomerase and the Class I FBPA. G. lamblia FBPA inhibitors identified by the in vitro analyses will be examined for growth inhibition of Giardia trophozoites, and for cytotoxicity in human cells.
This assay addresses whether hits in the primary screen are cytotoxic to mammalian cells, using Chinese hamster ovary cells as a surrogate.
2uL/well media was dispensed per well into 1536-well white solid-bottom plates using Multidrop Combi dispenser. Subsequently, 23 nL/well compound solutions or DMSO controls were dispensed to the assay plates via a pintool workstation. The Chinese hamster ovary (CHO) cells were grown in T225 flasks to 70% confluence under a standard cell culture condition (ATCC), detached with 0.25% Trypsin/EDTA, and seeded at 250 cells/well in 5uL medium (Dulbecco's Modified Eagle Medium, 10% fetal bovine serum, 1x penicillin/streptomycin). The plates were incubated at 37 °C with 5% CO2 and 95% humidity for 48 hours, and then ATP content was measured following the addition of 4uL/well of ATPlite reagent and a 20 min incubation on a ViewLux plate reader.
Keywords: Fructose-bisphosphate aldolase, FBPA , Giardia lamblia , Giardia, HTS, Inhibitors
On the % scale 0 is the no-effect control and ±100 the full control effect; potency means the concentration at half of the fitted maximal effect.

Row | SMILES | viability change, negative = toxicity | Potency
1 | CN1CCCc2cc(C#N)c(=O)[nH]c21 | -2.91% | –
2 | O=[N+]([O-])c1ccc2nc(-c3ccccn3)[nH]c2c1 | – | 25.1 µM (active)
3 | O=C(N/N=C/c1ccccn1)c1cccnc1 | -13.3% | –
4 | CCN(CC(=O)NC(=O)NCc1ccccc1)Cc1nc2ccccc2c(=O)[nH]1 | -3.84% | –
5 | Cc1cc(C)nc(N/N=C/c2ccc([N+](=O)[O-])o2)n1 | 0.383% | –
6 | CC(=O)NC1CCN(CC(=O)Nc2nccs2)CC1 | -4% | –
7 | Clc1cccc(CN2COc3c(cc(Cl)c4cccnc34)C2)c1 | – | 20 µM (active)
8 | CN(C)CCOc1ccc(Cl)cc1C(C)(C)C | -4.49% | –
9 | CCN(CC(=O)Nc1ccc(S(=O)(=O)N2CCCC2)cc1)CC(=O)Nc1cccc(OC)c1 | -4.57% | –
10 | CN1C(=O)/C(=C\c2ccc(-c3ccccc3)o2)SC1=S | -4.51% | –
11 | CSc1n[nH]c(=S)n1N | 2.66% | –
12 | CN1CCN(CCCCOc2ccccc2-c2ccccc2)CC1 | -3.92% | –
13 | COC(=O)CC1=NN(c2nc(C)cc(C)n2)C(=O)C1 | 1.41% | –
14 | Cc1csc(NC(=O)CN2CCCCCC2)n1 | -7.59% | –
15 | O=C(O)Cn1c(Cc2ccccc2)nc2ccccc21 | -4.21% | –
16 | O=c1nc(N/N=C/c2ccco2)cn[nH]1 | 3.52% | –
17 | COc1ccc(CN2CCN(Cc3ccc(OC)c(OC)c3OC)CC2)cc1 | -1.43% | –
18 | Cc1cc(C)n(-c2ccc(Cl)c(C(=O)O)n2)n1 | 7.82% | –
19 | Cn1c(=O)[nH]c(=O)c2c1[nH]c(=S)n2Cc1ccccc1 | 0.432% | –
20 | O=c1[nH]c(=S)[nH]c2[nH]c(=S)[nH]c12 | -1.2% | –

Row | SMILES | viability change, negative = toxicity | Potency
21 | O=[N+]([O-])c1cc([N+](=O)[O-])c2cccnc2c1O | 21.6% | –
22 | COc1ccccc1CN1CCN(Cc2cc(OC)c(OC)cc2OC)CC1 | 3.82% | –
23 | COc1ccc(Cl)cc1C(=O)NNC(=O)c1nc2nc(C)cc(C)n2n1 | 12.3% | –
24 | CC(C)(c1ccccc1)c1ccc(OCCN2CCCC2)cc1 | 7.3% | –
25 | Cn1nnc(NC(=S)NC(=O)c2ccccc2)n1 | -1.08% | –
26 | Cc1cccc(-c2nnc(SCC(=O)O)n2Cc2ccccc2)c1 | 3.23% | –
27 | COc1ccc(OC)c(Nc2nc(-c3ccc(O)c(O)c3)cs2)c1 | -22.2% | –
28 | OCCN1CCN(C(=S)c2ccc(-c3ccccc3)cc2)CC1 | 6.87% | –
29 | O=C(Nc1nnc(-c2ccco2)o1)c1ccc(S(=O)(=O)N2CCOCC2)cc1 | 8.14% | –
30 | Cc1nc2ccc(NC(=S)N3CCC(C)CC3)cc2nc1C | -5.49% | –
31 | O=C(Nc1ccccc1Cl)O/N=C(/c1ccccc1)c1ccccn1 | 0.929% | –
32 | Cc1ccc(S(=O)(=O)NNC(=S)NC(C)(C)C)cc1 | -3.18% | –
33 | Oc1ccc2ccccc2c1N=Nc1nccs1 | – | 10 µM (active)
34 | COc1ccc(N=Nc2c(-c3ccc(OC)cc3)[nH]oc2=O)cc1 | -3.71% | –
35 | COc1ccc(C(=O)NC(=S)N2CCCCC2c2cccnc2)cc1OC (stereo not given) | 1.32% | –
36 | CC1CCCN(S(=O)(=O)c2ccc(C(=O)Nc3nnc(-c4ccncc4)o3)cc2)C1 (stereo not given) | -6.34% | –
37 | Cc1ccc(C(=O)Nc2nnc(C3=COCCO3)o2)cc1C | 0.426% | –
38 | CNC(=S)N/N=C/c1ccc(N2CCOCC2)s1 | -3.94% | –
39 | O=C(CN1CCN(Cc2ccccc2)CC1)Nc1ccc(F)c(F)c1 | 15.6% | –
40 | C=C(C)CNC(=S)N/N=C/c1ccccc1OCC(=O)O | 21.4% | –

Source: PubChem BioAssay (NCATS)
